Numbering of substitutions follows the chain as printed.
Tests used:
Assay in all cases: RNA Bind-n-Seq (nitrocellulose filter binding and sequencing); miR-122 guide loaded in AGO2; 60 min incubation; 30 mM Tris pH 8.0, 100 mM potassium acetate, 2 mM magnesium acetate, 0.5 mM TCEP, 0.005% NP-40, 0.01 mg/ml yeast tRNA; 3 nM AGO2-miR-122, 100 nM RNA library; 60; high values mean tight binding
Conditions in all cases: protein: recombinant; tags: His6 (N-terminal, pFastBac HTA)
[1] = target: AGO2 L192P (Homo sapiens, UniProt Q9UKV8 1-859, L192P;S387D;S824A;S828D;S831D;S834A)
Outline: (§1)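 Fold enrichment is each target's read fraction divided by its read fraction in the input library. Sf9 insect cells expressed His-tagged AGO2 from baculovirus; the protein was loaded with a synthetic guide RNA and purified by Ni-NTA and a biotinylated capture oligo. The bound RNA was extracted, reverse-transcribed, barcode-amplified and sequenced on Illumina.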

[2] = target: AGO2 A367P (Homo sapiens, UniProt Q9UKV8 1-859, A367P;S387D;S824A;S828D;S831D;S834A)
Outline: as §1

[3] = target: AGO2 T357M (Homo sapiens, UniProt Q9UKV8 1-859, T357M;S387D;S824A;S828D;S831D;S834A)
Outline: as §1

[4] = target: AGO2 F182del (Homo sapiens, UniProt Q9UKV8 1-859, S387D;S824A;S828D;S831D;S834A;del182-182)
Outline: as §1

Chain of AGO2 A367P (Q9UKV8 whole entry A367P/S387D/S824A/S828D/S831D/S834A): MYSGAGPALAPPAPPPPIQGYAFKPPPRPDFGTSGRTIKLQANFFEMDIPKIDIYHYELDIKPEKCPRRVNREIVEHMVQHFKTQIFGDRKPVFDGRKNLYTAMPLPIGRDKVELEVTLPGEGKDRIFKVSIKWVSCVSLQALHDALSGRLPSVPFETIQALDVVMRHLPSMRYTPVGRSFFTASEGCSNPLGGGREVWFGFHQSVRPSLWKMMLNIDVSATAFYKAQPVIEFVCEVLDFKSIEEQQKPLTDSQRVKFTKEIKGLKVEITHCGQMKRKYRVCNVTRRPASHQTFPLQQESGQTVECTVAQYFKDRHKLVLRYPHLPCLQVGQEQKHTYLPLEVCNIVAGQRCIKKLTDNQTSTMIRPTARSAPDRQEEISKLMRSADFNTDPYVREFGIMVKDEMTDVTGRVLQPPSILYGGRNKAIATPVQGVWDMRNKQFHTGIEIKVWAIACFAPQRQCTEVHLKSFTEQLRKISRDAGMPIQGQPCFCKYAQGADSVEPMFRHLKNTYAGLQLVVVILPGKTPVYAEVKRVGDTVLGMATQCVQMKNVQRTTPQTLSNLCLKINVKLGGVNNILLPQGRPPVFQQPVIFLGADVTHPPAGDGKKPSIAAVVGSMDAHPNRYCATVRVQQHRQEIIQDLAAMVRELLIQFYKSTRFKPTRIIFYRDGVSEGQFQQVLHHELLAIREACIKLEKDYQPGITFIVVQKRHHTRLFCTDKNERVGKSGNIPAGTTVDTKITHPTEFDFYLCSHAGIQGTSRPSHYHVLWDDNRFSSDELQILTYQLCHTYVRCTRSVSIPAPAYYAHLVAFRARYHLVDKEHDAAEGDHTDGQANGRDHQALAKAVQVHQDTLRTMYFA
Chain of AGO2 L192P (Q9UKV8 whole entry L192P/S387D/S824A/S828D/S831D/S834A): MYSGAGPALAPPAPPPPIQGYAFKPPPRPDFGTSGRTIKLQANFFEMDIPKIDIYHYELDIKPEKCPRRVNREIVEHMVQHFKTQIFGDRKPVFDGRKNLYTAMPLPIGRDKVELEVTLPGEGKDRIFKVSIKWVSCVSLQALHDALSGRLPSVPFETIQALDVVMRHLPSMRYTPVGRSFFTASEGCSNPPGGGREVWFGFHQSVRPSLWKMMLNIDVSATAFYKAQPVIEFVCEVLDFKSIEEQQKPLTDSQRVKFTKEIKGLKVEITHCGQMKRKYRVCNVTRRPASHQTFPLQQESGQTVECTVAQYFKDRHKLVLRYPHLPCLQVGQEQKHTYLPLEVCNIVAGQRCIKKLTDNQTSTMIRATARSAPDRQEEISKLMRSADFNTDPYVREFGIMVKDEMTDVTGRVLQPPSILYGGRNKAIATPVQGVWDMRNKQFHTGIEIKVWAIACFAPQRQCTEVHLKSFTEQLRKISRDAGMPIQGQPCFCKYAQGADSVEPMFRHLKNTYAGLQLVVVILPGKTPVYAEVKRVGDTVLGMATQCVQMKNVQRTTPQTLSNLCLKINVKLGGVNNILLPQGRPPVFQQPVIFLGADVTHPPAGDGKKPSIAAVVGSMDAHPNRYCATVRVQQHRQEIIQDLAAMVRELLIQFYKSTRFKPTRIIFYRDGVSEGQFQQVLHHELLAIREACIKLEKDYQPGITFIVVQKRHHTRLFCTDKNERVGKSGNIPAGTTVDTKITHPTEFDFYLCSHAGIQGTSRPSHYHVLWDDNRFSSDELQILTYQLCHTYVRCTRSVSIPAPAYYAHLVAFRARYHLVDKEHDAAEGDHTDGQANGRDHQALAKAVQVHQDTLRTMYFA
Chain of AGO2 F182del (Q9UKV8 other isoform, or with tags, fused parts or gaps S387D;S824A;S828D;S831D;S834A;del182-182): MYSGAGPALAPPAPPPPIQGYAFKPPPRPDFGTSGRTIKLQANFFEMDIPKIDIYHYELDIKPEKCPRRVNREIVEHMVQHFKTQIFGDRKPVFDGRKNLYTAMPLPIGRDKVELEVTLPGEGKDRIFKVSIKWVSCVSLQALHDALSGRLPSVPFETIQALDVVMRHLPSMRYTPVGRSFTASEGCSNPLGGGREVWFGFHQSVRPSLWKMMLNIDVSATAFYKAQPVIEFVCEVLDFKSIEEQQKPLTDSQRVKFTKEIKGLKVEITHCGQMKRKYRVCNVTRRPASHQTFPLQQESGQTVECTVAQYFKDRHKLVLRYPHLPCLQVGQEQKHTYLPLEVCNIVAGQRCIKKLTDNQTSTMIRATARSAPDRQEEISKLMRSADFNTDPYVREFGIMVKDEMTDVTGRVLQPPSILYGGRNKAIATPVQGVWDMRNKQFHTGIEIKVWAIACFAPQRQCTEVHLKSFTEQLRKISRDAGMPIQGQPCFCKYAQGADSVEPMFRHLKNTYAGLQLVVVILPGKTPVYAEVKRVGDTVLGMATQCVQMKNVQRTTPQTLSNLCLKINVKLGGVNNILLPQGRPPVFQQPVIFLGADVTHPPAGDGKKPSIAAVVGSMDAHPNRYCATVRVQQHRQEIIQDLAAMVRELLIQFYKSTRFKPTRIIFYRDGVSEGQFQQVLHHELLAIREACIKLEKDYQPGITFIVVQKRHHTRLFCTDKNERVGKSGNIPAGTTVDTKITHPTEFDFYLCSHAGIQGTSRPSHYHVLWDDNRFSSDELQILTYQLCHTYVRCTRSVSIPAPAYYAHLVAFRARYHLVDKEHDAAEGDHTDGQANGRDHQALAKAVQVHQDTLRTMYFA
Chain of AGO2 T357M (Q9UKV8 whole entry T357M/S387D/S824A/S828D/S831D/S834A): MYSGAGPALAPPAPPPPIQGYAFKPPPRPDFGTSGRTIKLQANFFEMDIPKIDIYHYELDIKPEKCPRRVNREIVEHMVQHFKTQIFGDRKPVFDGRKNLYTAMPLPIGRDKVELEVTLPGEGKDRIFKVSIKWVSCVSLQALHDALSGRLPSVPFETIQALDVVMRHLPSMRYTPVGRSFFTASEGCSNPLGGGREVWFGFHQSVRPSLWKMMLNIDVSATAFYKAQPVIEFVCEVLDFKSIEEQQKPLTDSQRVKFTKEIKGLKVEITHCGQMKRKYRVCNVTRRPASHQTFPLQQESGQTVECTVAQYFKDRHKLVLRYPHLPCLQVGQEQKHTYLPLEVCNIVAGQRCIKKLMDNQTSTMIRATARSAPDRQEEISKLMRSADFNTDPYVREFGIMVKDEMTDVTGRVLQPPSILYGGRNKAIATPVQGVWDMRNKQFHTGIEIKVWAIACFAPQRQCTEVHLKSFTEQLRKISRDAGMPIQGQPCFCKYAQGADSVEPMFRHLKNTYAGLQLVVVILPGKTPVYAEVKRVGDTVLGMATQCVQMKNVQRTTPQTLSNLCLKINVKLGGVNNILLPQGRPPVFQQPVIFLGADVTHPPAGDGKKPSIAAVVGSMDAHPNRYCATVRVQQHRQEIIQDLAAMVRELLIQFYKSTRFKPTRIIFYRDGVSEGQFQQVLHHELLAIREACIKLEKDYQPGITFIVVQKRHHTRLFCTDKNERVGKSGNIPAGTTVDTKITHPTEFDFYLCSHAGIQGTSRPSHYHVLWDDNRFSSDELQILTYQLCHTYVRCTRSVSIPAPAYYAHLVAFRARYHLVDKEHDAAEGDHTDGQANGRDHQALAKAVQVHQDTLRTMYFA

B1: GCGCTCTA (ssRNA)
RNA 1: GAGUUCUACAGUCCGACGAUCCCAACGCGCUCUACACCUGGAAUUCUCGGGUGCCAA
RNA 2: UGGAGUGUGACAAUGGUGUUUG
DNA 1: GATCGTCGGACTGTAGAACTC
DNA 2: TTGGCACCCGAGAATTCCA
modifications: constant regions annealed to DNA blockers; guide miR-122 5' phosphate
binding signal [1]: 0.459 fold enrichment over input
binding signal [2]: 0.19 fold enrichment over input
binding signal [3]: 0.635 fold enrichment over input

B2: ACACCTTG (ssRNA)
RNA 1: B1 RNA 1 with G27A, G29A, U31C, C32U, A34G
RNA 2: UGGAGUGUGACAAUGGUGUUUG
DNA 1: GATCGTCGGACTGTAGAACTC
DNA 2: TTGGCACCCGAGAATTCCA
modifications: constant regions annealed to DNA blockers; guide miR-122 5' phosphate
binding signal [1]: 0.422 fold enrichment over input
binding signal [2]: 0.169 fold enrichment over input
binding signal [3]: 0.452 fold enrichment over input
binding signal [4]: 0.318 fold enrichment over input

B3: GCGCCCCA (ssRNA)
RNA 1: B1 RNA 1 with U31C, U33C
RNA 2: UGGAGUGUGACAAUGGUGUUUG
DNA 1: GATCGTCGGACTGTAGAACTC
DNA 2: TTGGCACCCGAGAATTCCA
modifications: constant regions annealed to DNA blockers; guide miR-122 5' phosphate
binding signal [1]: 0.498 fold enrichment over input
binding signal [2]: 0.192 fold enrichment over input
binding signal [3]: 0.741 fold enrichment over input

B4: ATATTCTA (ssRNA)
RNA 1: B1 RNA 1 with G27A, C28U, G29A, C30U
RNA 2: UGGAGUGUGACAAUGGUGUUUG
DNA 1: GATCGTCGGACTGTAGAACTC
DNA 2: TTGGCACCCGAGAATTCCA
modifications: constant regions annealed to DNA blockers; guide miR-122 5' phosphate
binding signal [1]: 0.453 fold enrichment over input
binding signal [2]: 0.18 fold enrichment over input
binding signal [3]: 0.631 fold enrichment over input

B5: ACATTCCG (ssRNA)
RNA 1: B1 RNA 1 with G27A, G29A, C30U, U33C, A34G
RNA 2: UGGAGUGUGACAAUGGUGUUUG
DNA 1: GATCGTCGGACTGTAGAACTC
DNA 2: TTGGCACCCGAGAATTCCA
modifications: constant regions annealed to DNA blockers; guide miR-122 5' phosphate
binding signal [1]: 0.382 fold enrichment over input
binding signal [2]: 0.156 fold enrichment over input
binding signal [3]: 0.428 fold enrichment over input
binding signal [4]: 0.178 fold enrichment over input

B6: ATGCCCCA (ssRNA)
RNA 1: B1 RNA 1 with G27A, C28U, U31C, U33C
RNA 2: UGGAGUGUGACAAUGGUGUUUG
DNA 1: GATCGTCGGACTGTAGAACTC
DNA 2: TTGGCACCCGAGAATTCCA
modifications: constant regions annealed to DNA blockers; guide miR-122 5' phosphate
binding signal [1]: 0.494 fold enrichment over input
binding signal [2]: 0.191 fold enrichment over input
binding signal [3]: 0.652 fold enrichment over input
binding signal [4]: 0.191 fold enrichment over input

B7: ACGCCTTA (ssRNA)
RNA 1: B1 RNA 1 with G27A, U31C, C32U
RNA 2: UGGAGUGUGACAAUGGUGUUUG
DNA 1: GATCGTCGGACTGTAGAACTC
DNA 2: TTGGCACCCGAGAATTCCA
modifications: constant regions annealed to DNA blockers; guide miR-122 5' phosphate
binding signal [1]: 0.493 fold enrichment over input
binding signal [2]: 0.221 fold enrichment over input
binding signal [3]: 0.625 fold enrichment over input
binding signal [4]: 0.246 fold enrichment over input

B8: GCGCCCTA (ssRNA)
RNA 1: B1 RNA 1 with U31C
RNA 2: UGGAGUGUGACAAUGGUGUUUG
DNA 1: GATCGTCGGACTGTAGAACTC
DNA 2: TTGGCACCCGAGAATTCCA
modifications: constant regions annealed to DNA blockers; guide miR-122 5' phosphate
binding signal [1]: 0.492 fold enrichment over input
binding signal [2]: 0.195 fold enrichment over input
binding signal [3]: 0.721 fold enrichment over input

B9: GTGTCTTA (ssRNA)
RNA 1: B1 RNA 1 with C28U, C30U, U31C, C32U
RNA 2: UGGAGUGUGACAAUGGUGUUUG
DNA 1: GATCGTCGGACTGTAGAACTC
DNA 2: TTGGCACCCGAGAATTCCA
modifications: constant regions annealed to DNA blockers; guide miR-122 5' phosphate
binding signal [1]: 0.461 fold enrichment over input
binding signal [2]: 0.173 fold enrichment over input
binding signal [3]: 0.599 fold enrichment over input

B10: ATATCCCA (ssRNA)
RNA 1: B1 RNA 1 with G27A, C28U, G29A, C30U, U31C, U33C
RNA 2: UGGAGUGUGACAAUGGUGUUUG
DNA 1: GATCGTCGGACTGTAGAACTC
DNA 2: TTGGCACCCGAGAATTCCA
modifications: constant regions annealed to DNA blockers; guide miR-122 5' phosphate
binding signal [1]: 0.464 fold enrichment over input
binding signal [2]: 0.195 fold enrichment over input
binding signal [3]: 0.568 fold enrichment over input
binding signal [4]: 0.249 fold enrichment over input

B11: GTGTTCCA (ssRNA)
RNA 1: B1 RNA 1 with C28U, C30U, U33C
RNA 2: UGGAGUGUGACAAUGGUGUUUG
DNA 1: GATCGTCGGACTGTAGAACTC
DNA 2: TTGGCACCCGAGAATTCCA
modifications: constant regions annealed to DNA blockers; guide miR-122 5' phosphate
binding signal [1]: 0.444 fold enrichment over input
binding signal [2]: 0.197 fold enrichment over input
binding signal [3]: 0.556 fold enrichment over input
binding signal [4]: 0.125 fold enrichment over input

— publication PMC12529666, “Dysregulation of AGO2-miRNA dynamics underlies the AGO2-associated Lessel–Kreienkamp syndrome”
